# Screening data as filed in PubChem.
# Only a selection was taken, and hits are over-represented in it overall.
# Tgondii IFNg: T. gondii growth inhibition under IFN-gamma. 69,000 compounds, 3.8% hits. AID 1259416. Toxoplasma gondii growth in IFN-gamma-treated host cells; hits give low values. activity change, negative = inhibition, % (concentration not given with the values); in the data active means activity change below about -70%, passing the limit was not always enough;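 further: host cells are HeLa cells infected with Toxoplasma gondii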
# Numbers stand for hits; . = inactive; ! = not active in a repeat.
SMILES,Tgondii IFNg
O=C(Nc1ccc(F)cc1)c1c(O)c2cccnc2n(-c2cccc(F)c2)c1=O,.
O=C(c1ccco1)N1CCCC2(CC(Oc3cccnc3)CO2)C1 (centres undefined),.
O=C(NCc1cc(F)cc(F)c1)c1c(O)c2cccnc2n(-c2ccccc2)c1=O,-91.0
Cc1oc(-c2ccc(OC(C)C)cc2)nc1CSc1nc2ncccc2o1,-95.6
O=C(Cn1ncc2c(N3CCCC3)ncnc21)Nc1ccc(Br)cc1,.
CN1CCN(C2=Nc3cc(Cl)ccc3Nc3ccccc32)CC1,-94.9!
CCc1ccc(C(C(=O)NC2CCCC2)N(Cc2cccs2)C(=O)c2ccco2)cc1 (centres undefined),.
CC(C)C(NC(=O)c1cc(-c2ccncc2)c2cnccc2n1)c1cccs1 (centres undefined),-87
Cc1nc(-c2ccc(Cl)cc2)sc1CCNC(=O)c1cccc(F)c1,.
CC(=O)O[C@@H]1CC2C(C)(C)C(=O)C=C[C@]2(C)C2CC[C@@]3(C)[C@H](c4ccoc4)OC(=O)[C@H]4O[C@]43[C@@]21C (some centres undefined),.
Cc1ccc(-c2nc(CCNC(=O)C(=O)Nc3ccc(Cl)cc3)cs2)cc1,.
OC1(C(F)(F)F)CC(c2ccc3c(c2)Nc2ccccc2S3)=NN1 (centres undefined),.
C=CCNc1nc(NCC=C)nc(N2CCN(C(c3ccc(F)cc3)c3ccc(F)cc3)CC2)n1,-72
CC1(C)C(=O)C=C[C@@]2(C)C1CC(=O)[C@]1(C)C2CC[C@@]2(C)[C@H](c3ccoc3)OC(=O)[C@H]3O[C@]321 (some centres undefined),.
Cc1cccc(Cl)c1S(=O)(=O)Nc1ccc2c(c1)CCC(=O)N2C,.
CSc1nc(N)nc(-c2ccncc2)n1,.
O=C(Nc1ccc(OC(F)(F)F)cc1)c1cnn(-c2ccc(Cl)cc2)c1C(F)(F)F,-86
COc1ccc(CN2CCC3(CC(C(=O)N4CCC(N(C)C)CC4)=NO3)C2)cc1 (centres undefined),.
OC1(C(F)(F)F)CC(c2cccs2)=NO1 (centres undefined),.
COc1cccc(CNC(=O)c2nc3c(o2)CN(C(=O)c2cccc(F)c2)C3)c1,.
CCOC(=O)c1cc(C2CC2)nc2c1c(=O)n(Cc1nc(-c3cccc(Cl)c3)oc1C)c(=O)n2C,.
COCC(=O)O[C@]1(CCN(C)CCCc2nc3ccccc3[nH]2)CCc2cc(F)ccc2[C@@H]1C(C)C,-72.1
CC(C)CN1CCC2(CC1)CC1(CCN(C(=O)Nc3ccc(Cl)cc3)CC1)N(C)C2=O,.
Cc1ccc(NC(=O)CC(=O)NCCN2CCCC2)cc1Cl,.
Cc1nnc(Sc2nc(Sc3nnc(C)s3)nc(N3CCCCC3)n2)s1,-84
SMILES,Tgondii IFNg
O=c1[nH]c(-c2ccccn2)nc2c1CN(Cc1ccccc1)CC2,.
Cc1cc(CSc2nc3ccccc3[nH]2)c(C)cc1CSc1nc2ccccc2[nH]1,-96.1
CC(=O)N1CCC(C(=O)NCc2ccccc2)(N(Cc2cccc(C)c2)C(=O)c2ccc(C)cc2)CC1,.
O=C(Nc1ccccc1)OCc1cccc(COC(=O)Nc2ccccc2)c1F,-82.3
CCCN(Cc1cccc(Cl)c1)C(=O)[C@@H](N)[C@@H](C)CC,.
CC(=O)Nc1ccc2c(c1)CCC(=O)N2CC(C)C,.
CN1CCN(C2=Nc3cc(F)ccc3Cc3ccccc32)CC1,.
Cc1ccc(NC(=O)c2ccccc2C)c(NC(=O)C(C)(C)O)c1,.
O=C(c1n[nH]c2c1CCCCCC2)N1CCCN(c2ccccn2)CC1,.
Cc1cccnc1CN(Cc1ccccc1)C(=O)c1ccn(C(F)F)n1,.
O=C(OCc1ccc(Cl)cc1Cl)c1ccc2ccccc2n1,.
CCOC(=O)c1nn(CCc2ccccc2)c2c1CN(C(=O)c1ccc3c(c1)OCCO3)CC2,.
COc1cc(C(=O)N(C)CCOc2ccccc2OC)c2ccccc2n1,-93
CN(C)C(CNC(=O)Cc1ccc2nc(N)sc2c1)c1cccc(Cl)c1 (centres undefined),.
O=S(=O)(NCc1ccccc1)Nc1ccccc1-n1cccn1,.
Cc1ccc(C(=O)N(C)C(C)c2nccs2)cc1N1CCNC1=O (centres undefined),.
Cc1cc(Cl)ccc1OCC(=O)NCCOc1nc(N)nc(N(C)C)n1,.
CCOc1ccc(-c2nc(Cn3nnc(C(=O)Nc4cc(OC)ccc4OC)c3C)c(C)o2)cc1,.
O=C(COc1ncnc2ccccc12)Nc1nnc(Cc2cccc(F)c2)s1,.
FC(F)(F)c1cc(Br)c2nc(-c3ccc(Cl)c(Cl)c3)cnc2c1,.
COc1c(C)cc(-c2cncc(C(N)=O)c2)cc1C,.
Cc1cc(-c2ccc3c(c2)OCO3)cnc1N,.
O=C(CC1SC(=Nc2ccccc2)NC1=O)Nc1ccccc1 (centres undefined),.
Cc1ccc(OCC(=O)NCCc2sc(-c3ccc(F)cc3)nc2C)cc1,.
CCN1CCC2(CC1)OC(=O)C(C)=C2C(=O)NCCCN1CCN(Cc2ccccc2)CC1,.
SMILES,Tgondii IFNg
COCC(=O)NCCc1csc(-c2ccc(Cl)cc2)n1,.
O=C(NCCc1c[nH]c2ccc(Cl)cc12)c1cccs1,.
Cc1nc2sccn2c1C(=O)N(C)Cc1nc(CC(C)C)no1,.
c1cn(-c2ccc3cn[nH]c3c2)c(-c2ccc(C3CCCCO3)o2)n1 (centres undefined),.
CCn1c(=O)c(C(=O)Nc2cccc(C)n2)c(O)c2ccccc21,.
COCCN1C(=O)N(Cc2ccccc2)C2(CCN(Cc3cnn(-c4ccccc4)c3)CC2)C1=O,.
COCC(=O)N1CCC2(CCC2NS(=O)(=O)c2ccccc2)CC1 (centres undefined),.
CCCCCCCC(=O)OCC(=O)[C@@]1(O)CC[C@H]2[C@@H]3CCC4=CC(=O)CC[C@]4(C)[C@H]3[C@@H](O)C[C@@]21C,.
COc1cccc(-c2ccc3c(c2)[C@H]2[C@H](CCN2C(=O)c2ccccc2F)[C@@H](CO)N3C)c1,.
CC(C)CN1C(=O)CCc2cc(NS(=O)(=O)c3ccc(Cl)cc3)ccc21,-80.1
CCc1ccc(Nc2nc(C(=O)NCc3ccc(C)cc3)nc3ccccc23)cc1,.
Cc1ccc(-c2ccc(-c3ccn[nH]3)cc2)c(N)n1,-81.2
O=C(Nc1ccc(F)cc1Cl)c1c(O)c2cccnc2n(-c2ccc(F)cc2)c1=O,.
COc1ccc2[nH]c(=O)c(CN(C(=O)c3ccco3)C(C)C)cc2c1,.
CCn1c(C2CCN(C(=O)c3cccc4c(C)c(C)[nH]c34)CC2)n[nH]c1=O,.
c1cc(-c2n[nH]c(C3CCCNC3)n2)ccn1 (centres undefined),.
O=C(CCC(=O)N1CCCC(c2ccccc2)CC1)NC1CCCC1 (centres undefined),.
COc1ccc2c(c1)NC1(CCN(C(=O)Nc3cc(C)ccc3OC)CC1)c1cccn1-2,.
Cc1nnc(CNC(=O)c2ccccc2NCc2sccc2C)o1,.
Cc1nc2c(c(=O)[nH]1)CN(Cc1cccn1-c1cccnc1)CC2,.
Clc1ccc(Nc2nc(Nc3ccc(Cl)cc3)nc(Oc3ccccc3)n2)cc1,-100.2
CCN(Cc1cnn(CC)c1)C(=O)c1ccc(NC(=O)C2CCC2)cc1,.
O=S(=O)(c1ccc(F)c(Cl)c1)N1CCc2nc(-c3ccccc3)sc2C1,.
COc1ccc(O)c(N)c1,.
CC(C)c1cc(C2CCN(C(=O)CC34CC5CC(CC(O)(C5)C3)C4)CC2)[nH]n1,.
SMILES,Tgondii IFNg
Cc1cc(C)n(Cc2nc(-c3ccc(NC(=O)c4ccc(C)c(C)c4)cc3)oc2C)n1,-87.7
Oc1cccc(-c2c3nc(c(-c4cccc(O)c4)c4ccc([nH]4)c(-c4cccc(O)c4)c4nc(c(-c5cccc(O)c5)c5ccc2[nH]5)C=C4)C=C3)c1,.
COCC(=O)Nc1ccc(-c2nc(Cn3cccn3)c(C)o2)cc1,.
COc1ncccc1-c1nc(C)ncc1-c1ccsc1,.
N#CC(C#N)=C(N)/C(C#N)=C/c1cc(O)c(O)c(O)c1,.
CCc1cccc(NC(=O)Cn2c(=O)cc(C(=O)N3CCCCC3)c3ccccc32)c1,.
CCOC(=O)c1nc(Nc2ccccc2Cl)c2ccccc2n1,.
C[C@@H]1CN([C@H](C)CO)C(=O)c2cc(NS(=O)(=O)c3ccc(Cl)cc3)ccc2O[C@@H](C)CCCCO[C@@H]1CN(C)C(=O)CCCN(C)C,.
